Here are results for 36 compounds from PubChem BioAssay (NCI).

Compounds without any hit were thinned out: in the full panel of roughly 79,000, 15% have a hit. Unmarked numbers belong to inactive results. Active and inactive are the calls of the source. Cut-off read from the data, not from the text of the source: active = growth inhibition above about 70%; inactive = the rest.

A short description of assay [1]: NCI Yeast Anticancer Drug Screen. Data for the rad50 strain (AID 155).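 Note: 0% = growth of vehicle-only cultures of the same strain.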 Particulars: S. cerevisiae rad50 strain growth inhibition; at 50.0 µM; stronger effect = higher value. The gist of the method:
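Vehicle-treated cultures provide the reference for the growth inhibition reported for compound-exposed, repair-deficient yeast.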

Assay [2] can be described thus: NCI Yeast Anticancer Drug Screen. Data for the mec2-1 strain (AID 157). To be noted: S. cerevisiae mec2-1 strain, at 50.0 µM, stronger effect = higher value. Summed up: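 Mutant yeast (mec2-1) grown with compound; growth inhibition relative to vehicle control reported.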
Assay [3] in a line: NCI Yeast Anticancer Drug Screen. Data for the sgs1 mgt1 strain (AID 161).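 Note: 0% = growth of cultures given vehicle only.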 Particulars: S. cerevisiae sgs1 mgt1 strain, at 50.0 µM, stronger effect = higher value. The gist of the method: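 Percent growth inhibition was derived by comparing compound-exposed mutant yeast with vehicle-exposed cultures. The strain carries alterations in DNA damage repair.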
Assay [4] is described as follows: NCI Yeast Anticancer Drug Screen. Data for the cln2 rad14 strain (AID 165).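 Note: 0% = growth equal to vehicle treated cultures.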 To be noted: S. cerevisiae cln2 rad14 strain, at 50.0 µM, stronger effect = higher value. The gist of the method: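 Readout is yeast growth inhibition versus vehicle-treated controls, using a strain with cln2 and rad14 alterations exposed to compound.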
Assay [5] in a line: NCI Yeast Anticancer Drug Screen. Data for the bub3 strain (AID 167). Particulars: S. cerevisiae bub3 mutant strain, at 50.0 µM, stronger effect = higher value. Summed up: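 Mutant yeast screening strain plus compound; vehicle-treated cultures serve as the 0% inhibition reference.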
Assay [6] is described as follows: NCI Yeast Anticancer Drug Screen. Data for the mlh1 rad18 strain (AID 175). Particulars: S. cerevisiae mlh1 rad18 strain growth inhibition; at 50.0 µM; stronger effect = higher value. Summed up:
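Genetically defined yeast (DNA repair-deficient) exposed to compounds; growth inhibition determined relative to vehicle.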

On to `COC(=O)c1c2c(cc3c1CC1(Cc4cc5c(c(C=O)c4C1)CCC5)C3)CCC2` (stereo unspecified), for which the growth inhibition in assay [1] is -50.6%; in assay [2], -23.4%; in assay [3] it was 8.25%; in assay [4], 1.55%; in assay [5], 14.4%; in assay [6], 4.8%.

On to `OCC1OC(n2ncc3c(Nc4ccccc4)ncnc32)C(O)C1O` (stereo unspecified), for which the growth inhibition was 17.1% in assay [1]; 18.3% in assay [2]; 6.75% in assay [3]; -5.7% in assay [4]; 6.9% in assay [5]; 17.9% in assay [6].

As for `C/C(=N\NC(=S)N1CCC(C2CCN(C(=S)N/N=C(\C)c3ccccn3)CC2)CC1)c1ccccn1`, the growth inhibition in assay [1] was 32.4%; in assay [2], 15.5%; in assay [3], 60.1%; in assay [4], 45.2%; in assay [5], 63.9%; in assay [6], -27.4%.

As to `Cc1c(/C=C\C(=O)c2ccccc2)c2ccccc2n1C`, the growth inhibition in assay [1] is 12.7%; in assay [2], -18.6%; in assay [3], 2.2%; in assay [4] it was -21.6%; in assay [5], -15.2%; in assay [6], 1.15%.

Regarding `CC(C)(C)c1ccc(N)cc1`, the growth inhibition in assay [1] was -37.7%; in assay [2], -29.8%; in assay [3], -10.9%; in assay [4], -3.45%; in assay [5], -2.65%; in assay [6], -13.5%.

`CCSCN1CCN(CSCC)CC1`: the growth inhibition is 1.35% in assay [1]; 1.15% in assay [2]; 3.5% in assay [3]; 27.5% in assay [4]; -11.9% in assay [5]; -5.05% in assay [6].

For the compound `O=[N+]([O-])c1cccc(OCC2CO2)c1` (stereo unspecified), the growth inhibition in assay [1] is 9%; in assay [2] it was -23.8%; in assay [3] it was -0.75%; in assay [4] it was -13.2%; in assay [5], -2.1%; in assay [6], 34.5%.

Consider `CC(C)C1NC(=O)[C@H](C)OC(=O)[C@@H](C(C)C)NC(=O)[C@@H](C)OC(=O)C(C(C)C)NC(=O)[C@H](C)OC1=O` (stereo partly specified), for which the growth inhibition in assay [1] was -36.7%; in assay [2], -2.15%; in assay [3], -17.1%; in assay [4] it was 14.9%; in assay [5], 2.85%; in assay [6], -10.2%.

As for `Brc1nc2c3ccccc3ncn2c1Br`, the growth inhibition in assay [1] is 45.2%; in assay [2], -3.05%; in assay [3] it was 21.3%; in assay [4] it was -4.25%; in assay [5], 1.7%; in assay [6], 23.3%.

As for `CCOP(=O)(OCC)/C(C#N)=C/c1cnc(-c2ccccc2)[nH]1`, the growth inhibition in assay [1] was -38%; in assay [2] it was -4.85%; in assay [3] it was -32.8%; in assay [4] it was 16.1%; in assay [5], 13.4%; in assay [6] it was -34%.

For `S=C(Cc1ccccc1)Nc1ccccc1`, the growth inhibition in assay [1] was 12.1%; in assay [2], -18.5%; in assay [3], 14.1%; in assay [4] it was -22.9%; in assay [5], -25.4%; in assay [6] it was 3.3%.

`O=C(O)c1ccc2ncc(-c3ccccc3)nc2c1`: the growth inhibition was 5.3% in assay [1]; 11.7% in assay [2]; 2.35% in assay [3]; -31.1% in assay [4]; -7.4% in assay [5]; 16.4% in assay [6].

As for `CCC(c1ccc(OC)cc1)c1cc2c(cc1OCCO)OCO2` (stereo unspecified), the growth inhibition in assay [1] is 70.9% (active); in assay [2], 66.3%; in assay [3], 81.7% (active); in assay [4], 67.7%; in assay [5] it was 58.1%; in assay [6] it was 96.3% (active).

Consider `COc1cc2c(-c3cc(OC)c(OC)c(OC)c3)cc(C)[n+](C)c2cc1OC`, for which the growth inhibition is 6.25% in assay [1]; -9.2% in assay [2]; -2.3% in assay [3]; -15% in assay [4]; -13.3% in assay [5]; 1.8% in assay [6].

In the case of `CC(C)N(CSc1ccc([N+](=O)[O-])cc1)CSc1ccc([N+](=O)[O-])cc1`, the growth inhibition in assay [1] is 12.3%; in assay [2], 5.75%; in assay [3], 4.1%; in assay [4], -4.1%; in assay [5], -4.7%; in assay [6], -1%.

With `COc1cc(NCCCCCCCNC(C)C)c2nccc(C)c2c1`, the growth inhibition is 26.7% in assay [1]; 13.7% in assay [2]; -6.25% in assay [3]; 7.35% in assay [4]; -2.7% in assay [5]; -33.1% in assay [6].

With `CC1CCCC2(C)CCC(=O)C=C12` (stereo unspecified), the growth inhibition in assay [1] was -2%; in assay [2], 6.75%; in assay [3], -12.5%; in assay [4], -13.8%; in assay [5], -1.95%; in assay [6] it was -20.5%.

In the case of `CC(=O)Nc1ccc2c(c1)C(N1CCCCC1)c1ccccc1-2` (stereo unspecified), the growth inhibition is -42.2% in assay [1]; -17.8% in assay [2]; 4.2% in assay [3]; -40.1% in assay [4]; -2.6% in assay [5]; -5.4% in assay [6].

Take `CCOC(=O)N1C(c2ccccc2)N(c2ccccc2)C(c2ccccc2)N1C(=O)OCC` (stereo unspecified): the growth inhibition is 4.7% in assay [1]; 4.65% in assay [2]; 22.9% in assay [3]; 3.3% in assay [4]; -15.6% in assay [5]; 14.8% in assay [6].

For the compound `C=CCNC(=S)Nc1ccccc1OCC`, the growth inhibition in assay [1] was 5.2%; in assay [2], -3.8%; in assay [3] it was -5.05%; in assay [4], -68.5%; in assay [5], -9.6%; in assay [6] it was 0.2%.

In the case of `CC(O)c1ccc2c(c1)Nc1ccccc1S2` (stereo unspecified), the growth inhibition is -6.95% in assay [1]; -21.9% in assay [2]; -16.4% in assay [3]; -7.05% in assay [4]; -24.4% in assay [5]; -11% in assay [6].

For `COc1ccc([N+](=O)[O-])cc1OC`, the growth inhibition is 29.9% in assay [1]; -0.15% in assay [2]; 33.1% in assay [3]; 1.65% in assay [4]; 0.45% in assay [5]; 16.1% in assay [6].

As to `CCOC(=O)CN1C(=O)CSC1=S`, the growth inhibition in assay [1] is 42%; in assay [2] it was -3.85%; in assay [3] it was 24.3%; in assay [4] it was 22.4%; in assay [5] it was 61.4%; in assay [6], 31.1%.

For the compound `O=COCCCc1ccccc1`, the growth inhibition was 15.8% in assay [1]; -1.85% in assay [2]; 11.8% in assay [3]; -5.2% in assay [4]; 3.15% in assay [5]; -23.7% in assay [6].

For the compound `N=C1N=Nc2nc(C(C(=O)c3cccc([N+](=O)[O-])c3Cl)c3nc4n(c3O)C(=N)N=N4)c(O)n21` (stereo unspecified), the growth inhibition was -2.65% in assay [1]; 0.7% in assay [2]; 13.8% in assay [3]; -23.5% in assay [4]; -0.15% in assay [5]; 2.8% in assay [6].

Consider `CC1(C=O)CCCC2(C)[C@@H]1CCC13CC(CO)C(CC[C@H]12)C3` (stereo partly specified), for which the growth inhibition in assay [1] is 19.4%; in assay [2], 5.7%; in assay [3], 10.8%; in assay [4], 16.6%; in assay [5], 14.1%; in assay [6], 18.6%.

`CCOC(=O)C1(C)CCCCC1=O` (stereo unspecified): the growth inhibition was 7.45% in assay [1]; -6.55% in assay [2]; 3.2% in assay [3]; 7.95% in assay [4]; 5.9% in assay [5]; 2.95% in assay [6].

Take `COC(=O)c1ccc(N=Nc2ncc(CC(NC(C)=O)C(=O)OC)[nH]2)cc1` (stereo unspecified): the growth inhibition was -16.9% in assay [1]; -46.9% in assay [2]; 20.9% in assay [3]; -34.5% in assay [4]; 4.2% in assay [5]; -13.4% in assay [6].

Consider `NC(=O)Cc1nc(O)cc(=O)[nH]1`, for which the growth inhibition was -8.45% in assay [1]; -9.1% in assay [2]; -8.3% in assay [3]; -13.1% in assay [4]; -1.9% in assay [5]; -2.15% in assay [6].

On to `CN1C(=S)CSc2ccccc21`, for which the growth inhibition in assay [1] is -8.5%; in assay [2] it was -4%; in assay [3], -11.3%; in assay [4] it was 26%; in assay [5] it was -9.75%; in assay [6], 1.85%.

Turning to `CCOC(=O)n1oc2ccc(Br)cc2c1=O`, the growth inhibition is 53.3% in assay [1]; 58% in assay [2]; 76.2% (active) in assay [3]; 45% in assay [4]; 61.6% in assay [5]; 64.5% in assay [6].

For the compound `Cc1nc(Cl)nc2c1C(=O)Nc1ccccc1N2`, the growth inhibition in assay [1] was 27.2%; in assay [2], 14.4%; in assay [3], 0%; in assay [4], 2.95%; in assay [5] it was 28.1%; in assay [6], 15.9%.

Take `CCN(CC)CCN(N)CCN(CC)CC`: the growth inhibition in assay [1] is 20.6%; in assay [2], -24.8%; in assay [3], -1.2%; in assay [4], -1.5%; in assay [5] it was -44.2%; in assay [6], -17.2%.

`COc1cccc(C(OC(=O)c2ccccc2)c2nncc3ccccc23)c1OC` (stereo unspecified): the growth inhibition in assay [1] is 32.4%; in assay [2] it was 11.8%; in assay [3] it was 9.6%; in assay [4] it was 5.9%; in assay [5] it was 9.85%; in assay [6], 5.8%.

`O=C(O)c1ccc(NC(=S)Nc2ccc(C(=O)O)cc2)cc1`: the growth inhibition was -13.5% in assay [1]; -0.15% in assay [2]; 19.9% in assay [3]; -7.4% in assay [4]; -6.15% in assay [5]; -22.9% in assay [6].

As to `CCOC(=O)c1ccc(C(=N)N)cc1`, the growth inhibition was 8.4% in assay [1]; 2.2% in assay [2]; 11% in assay [3]; -15.2% in assay [4]; 11.2% in assay [5]; 5.55% in assay [6].
